A selection: hits, their analogues and other compounds. The true share with any hit is near 1.3%.
SARS PLpro yeast-1 = blocks SARS-CoV papain-like protease in a yeast assay; 0.19% of 330,000 active; S. cerevisiae expressing SARS-CoV PLpro, growth rescue; Potency, µM (series often up to 32.9 µM), without a hit: at the top dose activity, positive = growth rescue, most hits filed as activators; calls by dose curve; note: potency is the fitted concentration of half-maximal effect; 0% is about no effect; nearly all actives have a fitted effect of over 55% in size
VACV mCherry inh = vaccinia inhibition (mCherry reporter) | AID 720579 | Potency, µM (highest dose often 36.5 µM), for inactives: at the highest dose activity change, negative = inhibition, most hits filed as inhibitors | Vaccinia virus mCherry reporter infection, fluorescence | 0.63% of 310,000 active; calls by dose curve; tested in A549 cells; note: potency is the fitted concentration of half-maximal effect; % is set by controls: 0 for no effect and ±100 for the full control effect; nearly all actives have a fitted effect of over 35% in size
AMA1 RON2 block = AMA1-RON2 (P. falciparum) interaction inhibition. AlphaScreen AMA1-biotinylated RON2 peptide binding. Potency, µM (series often up to 58.2 µM), inactives show top-dose activity change, negative = inhibition, most hits filed as inhibitors. 0.2% of 360,000 active. AID 720542;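 note: potency is the fitted concentration of half-maximal effect; 0% = vehicle wells and -100% = peptide control; nearly all actives have a fitted effect of over 45% in size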
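AMA1 (3D7) with his tag at 25 nM final met compounds first, then biotinylated RON2 peptide at 25 nM; detection used donor plus acceptor beads, 10 µg/mL apiece, read by AlphaScreen after 30 min at room temperature.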
VACV Venus inh = vaccinia inhibition (Venus reporter). Vaccinia virus Venus reporter expression, fluorescence. Potency, µM (highest dose often 36.5 µM), for the others: at the highest dose activity change, negative = inhibition, usual class: inhibitors. 0.46% of 330,000 active. AID 720580; calls by dose curve; tested in A549 cells; note: potency is the fitted concentration of half-maximal effect; % is set by controls: 0 for no effect and ±100 for the full control effect; nearly all actives have a fitted effect of over 30% in size
AmpC inh no detg = blocks E. coli AmpC beta-lactamase in detergent-free assay. P00811. Potency, µM (top dose mostly 57.1 µM), inactives show at the highest dose activity change, negative = inhibition, hits mostly inhibitors. 0.52% of 330,000 active. AmpC nitrocefin hydrolysis, absorbance 480 nm, 0.0001% Triton;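 note: potency is the fitted concentration of half-maximal effect; plate controls were no compound for no effect and no enzyme for full effect; nearly all actives have a fitted effect of over 20% in size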
Target sequence (P00811 whole entry, looked up): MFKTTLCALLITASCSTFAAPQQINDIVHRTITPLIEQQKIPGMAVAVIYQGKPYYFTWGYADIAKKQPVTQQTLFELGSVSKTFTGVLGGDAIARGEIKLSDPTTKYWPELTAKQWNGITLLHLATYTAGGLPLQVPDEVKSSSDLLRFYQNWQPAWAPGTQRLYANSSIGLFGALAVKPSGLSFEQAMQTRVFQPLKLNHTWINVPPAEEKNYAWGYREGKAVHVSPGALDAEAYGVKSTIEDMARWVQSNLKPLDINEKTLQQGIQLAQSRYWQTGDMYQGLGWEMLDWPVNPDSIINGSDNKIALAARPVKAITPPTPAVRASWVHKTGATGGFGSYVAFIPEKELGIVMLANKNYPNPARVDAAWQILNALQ
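AmpC (5.3 nM in the dispensed reagent) in 20 mM phosphate pH 7.0 with 0.01% (detergent screen) or 0.0001% Triton X-100 was preincubated with compounds for 15 min at room temperature. Nitrocefin was then added from an 800 uM solution, and hydrolysis was followed at 480 nm.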
AmpC inh detg = blocks E. coli AmpC beta-lactamase in detergent assay. AmpC hydrolysis of nitrocefin, absorbance 480 nm, 0.01% Triton. AID 485294. Potency, µM (highest dose often 114 µM), for inactives: top-dose activity change, negative = inhibition, most hits filed as inhibitors. P00811. 0.041% of 370,000 active;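 note: potency is the fitted concentration of half-maximal effect; 0% = no-compound wells and -100% = no-enzyme wells; nearly all actives have a fitted effect of over 25% in size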
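20 mM phosphate pH 7.0 + 0.01% (detergent screen) or 0.0001% Triton X-100; 5.3 nM AmpC reagent; cpd preinc 15 min RT; nitrocefin (800 uM stock) to start; A480 q20 s × 4 min; Activity was normalised to no-enzyme and no-compound control wells.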
SARS PLpro yeast-2 = Inhibits SARS-CoV PLP in yeast, hit validation; shares compounds with SARS PLpro yeast-1; yeast expressing SARS-CoV PLpro, growth phenotype rescue; calls only; 19% of 1,000 active; call rule not given here
Active calls of the source: *; i = inactive; ? = inconclusive; . = not tested or not shown; + = active, no number; [ ] = dose if it differs, or a comment. Unless noted, calls come from the whole dose curve; as a rule, active = well fitted curve in the direction sought with a large enough effect; inconclusive = small, poorly fitted or top-dose-only effect, or another doubt; inactive = no such curve, though single readings can be large; an effect the other way counts as inactive or inconclusive.

SMILES | SARS PLpro yeast-1 | VACV mCherry inh | AMA1 RON2 block | VACV Venus inh | AmpC inh no detg | AmpC inh detg | SARS PLpro yeast-2
COc1cc(/C=C2/CCCC(C(=O)C(F)(F)F)=C2O)ccc1O | 2% | -18% | 8% | -8% | -25% | 4% | .
CC1=C(C(=O)N2CCc3ccccc32)C2(CCC(C)CC2)OC1=O (stereo not given) | ? | . | -10% | . | 30% | -6% | i
CCOC(=O)/C(C#N)=C/c1c(OCC)n(CC)c2ccccc12 | 13µM* | -11% | 1% | -19% | -9% | -22% | i
CNC(=O)Oc1ccc2ncccc2c1 | 14µM* | i | -4%[11.6 µM] | -13% | -12% | ? | +
Cc1ccc(C(C(=O)NCc2ccccc2)N(Cc2cccs2)C(=O)c2ccc3c(c2)OCCO3)cc1 (stereo not given) | ? | . | -6% | . | -18% | ? | i
CN(C)c1ccc(/C=C/c2ccnc3ccccc23)cc1Cl | . | -4% | . | -18% | . | . | .
COc1ccc(N(C(C)C(=O)NN=C2CCCC2)S(C)(=O)=O)cc1 (stereo not given) | 11µM* | . | 7% | . | -5% | 2% | i
Cc1ccc(OC2=NS(=O)(=O)c3ccccc32)cc1 | ? | . | -7% | . | -17% | -5% | i
COC(=O)c1ccc(OC(=O)c2cccnc2)cc1 | 16µM* | -10% | 1% | -20% | -2% | -9% | ?
Cc1c(C=O)c2ccccc2n1Cc1ccc([N+](=O)[O-])cc1 | ? | ? | -22% | -22% | -23% | -5% | i
CC(C)COc1ccc(CC(=O)NO)cc1 | . | -23% | . | -6% | . | . | .
CCOC(=O)N1CCc2c(sc(NCc3cccc(F)c3)c2C(=O)Nc2ccc(OC)cc2OC)C1 | . | -5%[7.34 µM] | . | -2%[7.34 µM] | . | -2% | .
COc1cccc(NC(=O)COC(=O)CNS(=O)(=O)c2c(F)cccc2F)c1 | ? | i | -11% | 2% | -28% | -12% | i
COc1cc(=O)n2c(c1C(=O)N(C)Cc1nonc1C)CCN(Cc1cc(C)ccc1C)CC2 | . | -14% | . | -7% | . | . | .
CCC(=O)NC(c1cccs1)c1cc(Cl)c2cccnc2c1O (stereo not given) | 1% | ? | 64% | ? | 26% | -6% | .
CCS(=O)(=O)NCc1c(C)ncc2c1CCN(C(=O)c1ccc(F)cc1)C2 | . | -27% | . | -22% | . | . | .
Cc1ccc(C(=O)Oc2ccc3ccc(=O)oc3c2)cc1 | 0% | . | 3% | . | -20% | 3% | .
O=C(NNC(=O)c1cc(Cl)ccc1O)c1ccc(NS(=O)(=O)c2cccs2)cc1 | ? | -13% | 33% | -12% | -32% | ? | ?
CCOc1cccc(/C=N/Nc2ccc(S(=O)(=O)N(CC)CC)cn2)c1O | 7.9µM* | ? | 42% | ? | -19% | ? | i
CCOC(=O)N1CCN(Cc2ccc3c(c2)CN(C(=O)c2sc(C)nc2C)CCO3)CC1 | . | -7% | . | -4% | . | . | .
COCCCNC(=O)c1c(NC(=O)C2COc3ccccc3O2)sc2c1CCCC2 (stereo not given) | ? | -21% | 0% | -18% | -13% | 0% | i
Cc1cc(C)nc(N/N=C/c2ccccc2)n1 | -4% | . | 40% | . | -20% | -2% | .
CCC1CN(Cc2cccc3nccnc23)Cc2cc(OC)ccc2O1 (stereo not given) | . | -8% | . | 5% | . | . | .
CCN(CC)c1ccc(/C=C/c2ccccn2)cc1 | . | 1% | . | i | . | . | .
CN1CCN(C(=O)c2ccc(S(=O)(=O)c3ccc(Br)cc3)cc2)CC1 | 11µM* | -21% | 2% | -11% | 45% | ? | i
SMILES | SARS PLpro yeast-1 | VACV mCherry inh | AMA1 RON2 block | VACV Venus inh | AmpC inh no detg | AmpC inh detg | SARS PLpro yeast-2
CCCCCC(=O)N/N=C(\C)c1ccc(N2CCCCC2)cc1 | 14µM* | -8% | 27% | 0% | 8% | -3% | i
Cc1oc(-c2cccc(NC(=O)C3CCCN(C)C3)c2)nc1CNC(=O)c1coc2c1C(=O)CCC2 (stereo not given) | . | -23% | . | -29% | . | . | .
CC(=O)c1ccc(N(C(=O)Cn2nnc3ccccc32)C(C(=O)NCc2ccccc2)c2ccccn2)cc1 (stereo not given) | 18µM* | -15% | 37% | -11% | 34% | ? | i
CCn1nnc(-c2ccccc2NS(=O)(=O)c2ccc(S(=O)(=O)N(C)C3CCCCC3)cc2)n1 | ? | . | 14% | . | -13% | -6% | +
COc1ccccc1C(=O)NCC(=O)OC(C)C(=O)NC(=O)NC1CCCCC1 (stereo not given) | ? | . | -6% | -10% | 19% | 1% | i
NC[C@H](Cc1ccccc1)NCCCCC1CCCCC1 | 2% | ? | 88% | -4% | -11% | 1% | .
C=CCN(CC=C)c1ccc(/C=C/c2ccnc3ccccc23)cc1 | . | -15% | . | 15% | . | . | .
O=C(NCCc1nnc2n1CCN(Cc1ccc(F)cc1)CC2)c1ccc(F)cc1 | . | -3% | . | -7% | . | . | .
CCN(NC(=O)C(O)(c1ccccc1)c1ccccc1)C(=O)c1ccccc1 | 14µM* | i | 8% | -4% | -21% | -16% | i
Cc1ccc([C@@H]2CC(=O)[C@@H]3CN(S(=O)(=O)c4ccc(C)cc4)[C@H](c4ccc(Cl)cc4)C[C@@H]3N2S(=O)(=O)c2ccc(Cl)cc2)cc1 | . | i | 2% | -10% | . | . | .
CN(C(=O)c1ccccc1-c1ncc[nH]1)C1CCCN(Cc2ccccc2F)C1 (stereo not given) | 16µM* | . | 6% | . | -5% | 5% | i
Cc1[nH]c2ccccc2c1C(=O)COC(=O)c1ccccc1SCC(=O)N1CCCC1 | . | 5% | . | -5% | . | . | .
C(=C\c1ccccc1)/CNn1cnnc1 | ? | -9% | 8% | -8% | -14% | 3% | i
COc1ccccc1N1CCN(Cc2cc3c(cc2Br)OCCO3)CC1 | 23% | -3% | ? | 8% | 34% | 5% | .
COc1ccccc1NC(c1cccnc1)c1ccc2cccnc2c1O (stereo not given) | 4.5µM* | -29% | -51% | -10% | -23% | ? | ?
CCCCN(C)Cc1c(C)[nH]c2ccc(OCC)cc2c1=O | ? | i | 15% | -18% | -9% | ? | i
Cc1ccccc1-n1c2nc(=O)n(C)c(=O)c-2cc2ccccc21 | -1% | -19% | -4% | 6% | -7% | -3% | .
